Assay outcomes from PubChem.
The list is not random: actives were taken first. Their share in the collection is about 1.4%.
N370S GC: inhibitors or activators of N370S glucocerebrosidase for Gaucher disease; 330,000 tested, 0.092% active; N370S GC spleen homogenate, 4MU-glucoside fluorescence; AID 2101; P04062; Potency, µM (titrated, usually from 59.4 µM), without a hit: top-dose activity change, negative = inhibition, actives largely listed as inhibitors;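 note: potency is the fitted concentration of half-maximal effect; 0% = full enzyme activity and -100% = no enzyme basal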
rTrxR1 inhibitor: inhibitors of rat thioredoxin reductase 1 | Potency, µM (doses to about 114 µM), without a hit: top-dose activity change, negative = inhibition, actives largely listed as inhibitors | AID 588453 | O89049 | recombinant rTrxR1, NADPH fluorescence consumption, selenite substrate | 390,000 tested, 1% active; note: potency is the fitted concentration of half-maximal effect; % is set by controls: 0 for no effect and ±100 for the full control effect; nearly all actives have a fitted effect of over 65% in size
Target sequence (O89049 whole entry, looked up): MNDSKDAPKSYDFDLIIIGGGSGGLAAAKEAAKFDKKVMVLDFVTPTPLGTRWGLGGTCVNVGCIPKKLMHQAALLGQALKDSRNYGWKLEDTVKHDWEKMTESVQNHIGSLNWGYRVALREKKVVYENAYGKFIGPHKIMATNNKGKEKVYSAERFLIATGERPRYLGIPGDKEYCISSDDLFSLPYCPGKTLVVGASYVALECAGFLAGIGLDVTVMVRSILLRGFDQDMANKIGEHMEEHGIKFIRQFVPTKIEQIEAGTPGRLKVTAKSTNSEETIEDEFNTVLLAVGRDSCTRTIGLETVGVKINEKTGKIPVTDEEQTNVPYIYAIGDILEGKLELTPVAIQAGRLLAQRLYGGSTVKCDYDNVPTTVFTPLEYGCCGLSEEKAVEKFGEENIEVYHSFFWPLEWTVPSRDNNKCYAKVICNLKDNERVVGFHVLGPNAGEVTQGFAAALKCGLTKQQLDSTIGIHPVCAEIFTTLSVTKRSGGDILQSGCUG
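Rat TrxR1 (90 nM in the dispensed reagent) was pre-reduced with 400 uM NADPH for 5 min at room temperature, then incubated with compound for 15 min. After 400 uM selenite was added, NADPH fluorescence (Ex 340/Em 450 nm) was followed for 8 min.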
A-T KAP1 phos: potential ataxia-telangiectasia treatment; F2112 A-T fibroblasts, KAP-1 phosphorylation AlphaLISA; neocarzinostatin DNA damage 30 min before lysis; Potency, µM (titrated, usually from 57.5 µM), for inactives: at the top dose activation, most hits filed as activators; 320,000 tested, 0.19% active; AID 485349; note: potency is the fitted concentration of half-maximal effect; % of control where 0% means no effect; nearly all actives have a fitted effect of over 45% in size
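hTERT-immortalized A-T patient fibroblasts (F2112), 500 cells/well in OPTI-MEM, 1% FBS, got compounds for 60 min, then NCS for 30 min at 37C. Lysates were then assayed for phospho-KAP-1 by AlphaLISA (anti-pKAP1 donor, anti-KAP1 acceptor beads), 6 hr at 25C.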
Pin1 inhibitor: blocks the human prolyl isomerase Pin1; Q13526; Pin1 FP peptide displacement, HiFluor488, 10 min; Potency, µM (series often up to 115 µM), for the others: at the highest dose activity, negative = inhibition, usual class: inhibitors; 390,000 tested, 0.009% active; AID 504891; active = well fitted inhibition curve with a large enough effect in the polarisation, with a control signal flat, not every such curve was filed as active; inconclusive = small, poorly fitted or top-dose-only effect, or effect the other way, or a change in a side signal; inactive = no such curve, though single readings can be large or run the other way; the % refers to the polarisation; note: potency is the fitted concentration of half-maximal effect; % is set by controls: 0 for no effect and ±100 for the full control effect
Target sequence (Q13526 whole entry, looked up): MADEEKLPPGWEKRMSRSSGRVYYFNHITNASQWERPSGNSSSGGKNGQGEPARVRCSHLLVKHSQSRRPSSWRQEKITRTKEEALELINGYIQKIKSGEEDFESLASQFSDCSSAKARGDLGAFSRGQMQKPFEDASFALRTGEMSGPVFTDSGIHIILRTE
pAkt inh: blocks phosphorylation of Akt; Neuro2A IGF-stimulated pAkt S473 HTRF, 20 min; active compounds read low; activity change, % for hits at 50 µM; 360,000 tested, 0.32% active; AID 651550; in the data active = activity change below about -80%; inconclusive = mostly about -51% to -80%; note: % is set by controls: 0 for no effect and ±100 for the full control effect
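Neuro2A cells in DMEM with 0.5% FBS, overnight at 37 deg C, given compound at single 50 µM final, then IGF (6 nM final) for 20 min at 37 deg C. Lysed; phospho-Akt Ser473 by HTRF after 24 h, 665/615 ratio.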
TrxR1 substrate: is turned over as a substrate by rat TrxR1 | Potency, µM (top dose mostly 114 µM), for inactives: top-dose activity change, negative = substrate turnover | purified TrxR1 substrate turnover, NADPH consumption readout | AID 588456 | 390,000 tested, 0.01% active | O89049; note: potency is the fitted concentration of half-maximal effect; % is set by controls: 0 for no effect and ±100 for the full control effect; nearly all actives have a fitted effect of over 50% in size
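Rat TrxR1, dispensed at 90 nM, was prereduced with 400 uM NADPH (final) for 5 min at ~22 deg C, then incubated with compound 15 min before 400 uM selenite. A first-read NADPH fluorescence drop versus no-compound background flagged substrates.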
Active calls of the source: *; i = inactive; ? = inconclusive; nt = no result given; [ ] = another dose, or the depositor's remark. Unless noted, calls come from the whole dose curve; as a rule, active = well fitted curve in the direction sought with a large enough effect; inconclusive = small, poorly fitted or top-dose-only effect, or another doubt; inactive = no such curve, though single readings can be large; an effect the other way counts as inactive or inconclusive.

SMILES | N370S GC | rTrxR1 inhibitor | A-T KAP1 phos | Pin1 inhibitor | pAkt inh | TrxR1 substrate
COc1cccc(NC(=O)c2ccccc2-c2nc(-c3ccc(Cl)cc3)no2)c1 | ? | 11%[57.1 µM] | 9% | 1% | -109%* | 4%[57.1 µM]
Cc1cccc(CS(=O)(=O)c2nnc([C@H](Cc3ccccc3)NC(=O)OC(C)(C)C)o2)c1 | 5% | 0.4µM* | nt | 27% | i | -1%
CCCCOc1ccc(C(=O)CCN2CCCCC2)cc1 | -15% | 3.2µM* | -16% | 5% | i | 12%
O=C(NC(=O)c1c(F)cccc1F)Nc1ccccc1SC(F)F | 0% | 11% | 10µM* | 1% | i | -1%
Cc1ccc(/C=C/C(=O)Nc2ccncc2)o1 | -4% | 79µM* | -3% | -1% | i | -17%
OC(COc1ccc2c(c1)CCC2)Cn1cnc2ccccc21 (stereo not given) | -12% | 5% | -6% | 2% | -123%* | -6%[57.1 µM]
COc1ccccc1NC(=S)NC(=O)/C=C/c1ccco1 | -5% | 20µM* | -4% | 0% | i | -3%
COC(=O)c1ccc(O)cc1 | 1% | 3%[57.1 µM] | 0% | -2% | i | 11%[57.1 µM]
COC(=O)C1(C(=O)OC)C/C=C\Cc2ccccc2[C@@H]1C[N+](=O)[O-] | 12% | nt | nt | nt | nt | nt
Cc1ccccc1NC(=O)c1nc(S(C)(=O)=O)ncc1Cl | -6% | ? | 10% | -6% | i | 4%
O=C(O)CCN1C(=O)/C(=C/c2ccc(-c3nc4ccccc4s3)o2)SC1=S | 3% | ? | 0% | ? | i | -24%
C(=Nc1ccc(/C=C/c2ccnc3ccccc23)cc1)c1cccs1 | nt | -8% | nt | nt | nt | -14%
COC(=O)c1ccc2c(=O)n(CCCCCC(=O)NCc3ccc(OC)cc3)c(=O)[nH]c2c1 | nt | 3%[57.1 µM] | nt | 14% | nt | -3%[57.1 µM]
COc1ccc(-c2nc(C)ncc2N=Nc2ccccc2)cc1 | 9% | 14%[57.1 µM] | 2% | -1% | -114%* | 3%[57.1 µM]
CCN(CC)/[N+]([O-])=N/OCOC(=O)C(C)c1ccc2cc(OC(C)=O)ccc2c1 (stereo not given) | nt | 22% | nt | nt | nt | 5%[0.457 µM]
O=C(NCc1nc2ccccc2[nH]1)C1=C[C@H](c2ccccc2)C[C@H](OCCCCO)O1 | 17% | 15% | 40µM* | 4% | i | 6%
CS(=O)(=O)c1ncc(Cl)c(C(=O)Nc2ccc(N3CCOCC3)cc2)n1 | -3% | 10µM* | 4% | -8% | i | 4%
CCCOC(=O)c1ccc(-c2ccc(C=O)o2)cc1 | 1% | 32µM* | 1% | 9% | i | 74%
O=S(=O)(/C(=C\c1ccc(C(F)(F)F)cc1)c1nc2ccccc2[nH]1)c1ccccc1 | nt | 4.5µM* | nt | 7% | i | -2%
CCN(C(=O)CSc1nc2ccccc2n1CC(=O)Nc1ccccc1C)c1ccccc1 | nt | 22%[57.1 µM] | nt | -1% | nt | 8%[57.1 µM]
CCOC(=O)/C(C#N)=C\c1ccc(N2CCN(C/C=C/c3ccccc3)CC2)cc1 | 16µM* | -9% | -2% | ? | i | -11%
O=C(O)CC(C(=O)O)N1C(=O)/C(=C/C=C/c2ccco2)SC1=S (stereo not given) | -12% | 20µM* | -11% | ? | i | -26%
NC(=O)c1c(/N=C/c2cccs2)sc2c1CCCC2 | 3% | 40µM* | 0% | -5% | i | -2%
COc1coc(C(O)C[N+](=O)[O-])cc1=O (stereo not given) | 1% | 50µM* | -5% | -4% | i | 5%
COc1ccccc1NC(=O)/C(C#N)=C/C=C/c1ccco1 | 1% | ? | 4% | ? | i | -4%
SMILES | N370S GC | rTrxR1 inhibitor | A-T KAP1 phos | Pin1 inhibitor | pAkt inh | TrxR1 substrate
Cc1cc(C)c(NC(=O)Cc2ccc(-n3c(C)nc4cccnc43)cc2)c(C)c1 | nt | -8% | nt | 12% | nt | -9%
Cc1ccccc1N=Cc1cccc(O)c1O | -2% | 71µM* | -8% | -20% | i | ?
COc1cc(NCCC(=O)c2cccs2)c(OC)cc1Cl | 3% | 18µM* | -4% | -7% | i | 8%[57.1 µM]
Cc1ccc(C(Sc2ccccc2)C(Cn2cncn2)C(=O)c2ccccc2)cc1 (stereo not given) | -2% | 4% | 1% | 0% | -104%* | 1%
CCOc1nc(C)ccc1-c1noc(C)n1 | 1% | 22% | -11% | -9% | -110%* | 11%
CCN1CCN(c2nc(SC)nc3sc4c(c23)CC(C)(C)OC4)CC1 | 4% | -9% | -2% | -8% | i | 18%
C[C@@H](NC(=O)/C(C#N)=C/c1ccc(O)c(O)c1)c1ccccc1 | -6% | 0%[57.1 µM] | -16% | 2% | i | ?
Cc1cc2c(s1)c1cnn(Cc3cccc(C)c3F)c(=O)c1n2C | nt | nt | nt | 20% | nt | nt
Cn1nc(C(=O)NCc2ccccc2)c2ccccc2c1=O | 0% | 11% | 4% | 3% | i | 0%
Cc1ccc(S(=O)(=O)NCC2CCC(C(=O)NCc3ccc4c(c3)OCO4)CC2)cc1 (stereo not given) | -2% | 4% | -2% | 4% | i | 6%
O=C(NCCc1ccc(O)c(O)c1)C1COc2ccccc2O1 (stereo not given) | -6% | 45µM* | -16% | -6% | i | 4%
O=C(NCCCO)c1ccc2nc(-c3ccco3)c(-c3ccco3)nc2c1 | -7% | 2.8µM* | 9% | ? | i | -9%
CCOc1cc(/C=C2\COc3ccccc3C2=O)ccc1OCC(=O)N(C)C | 0% | ? | 2% | -3% | i | -5%
NS(=O)(=O)Nc1c(Br)cc(Br)c2cccnc12 | nt | 28µM* | nt | -17% | nt | 9%[0.457 µM]
C=CCNc1oc(-c2ccc(Cl)cc2)nc1C#N | nt | ? | -5% | ? | nt | -3%
NC(=O)C1CCN(Cc2nc3cc(C(F)(F)F)ccc3c(=O)[nH]2)CC1 | -3% | -21% | 11µM* | -1% | i | -12%
CN(c1ccccc1)c1ncnc2c1cnn2C | nt | 15%[57.1 µM] | nt | -5% | nt | 4%[57.1 µM]
Cc1cccc(C(=O)NC2CCN(C(=O)NCc3ccccc3)CC2)c1 | 0% | 25µM* | -2% | 3% | i | 1%[57.1 µM]
OCc1ccccc1CNCc1ccccc1 | -4% | 22% | 12% | -5% | i | 12%
COc1ccc2c(c1OC)C(=O)N1c3ccccc3C(=O)N(Cc3ccco3)C21 (stereo not given) | nt | 40µM* | nt | 78% | nt | 1%
Cc1cc(C)nc(SC2=CS(=O)(=O)c3ccccc32)n1 | 3% | -6%[57.1 µM] | 4% | 8% | i | 12%[57.1 µM]
O=c1oc2c3c(ccc2c2ccccc12)OCN(Cc1ccc(Cl)cc1)C3 | nt | 31% | nt | 4% | nt | 12%
O=C(CCS(=O)(=O)c1ccccc1)N(Cc1cccnc1)c1nc2ccc(F)cc2s1 | nt | 3.2µM* | nt | 0% | nt | 1%[57.1 µM]
COc1cccc(CN2C(=O)c3ccccc3NC2c2ccc(OC)c(COc3ccc(NC(C)=O)cc3)c2)c1 (stereo not given) | nt | nt | nt | 6% | nt | nt
Cc1cccc(CN2CCN(C(=O)CCl)CC2)c1 | 20% | 11µM* | -2% | -5% | i | 7%
